Compounds without any hit were thinned out: in the full panel of roughly 83,000, 20% have a hit.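 Assay: single dose, 48 h. Readout: percent growth (0 = no net growth; negative = cell death). Active: <10.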 Unmarked numbers belong to inactive results. Active and inactive are the calls of the source.
System: HL-60(TB) leukemia
Assay: NCI-60 one-dose screen, 48 h (100 = growth as untreated, 0 = no growth, -100 = all killed)
Details: 10 µM unless noted

| SMILES | growth |
| --- | --- |
| O=C(Nc1ccc(Cl)cc1)c1cc2cc(F)ccc2cc1O | -4.75% (active) |
| COc1cc(/C=C/C(=O)CC(=O)/C=C/c2ccc(OC(=O)C3C4CC5CC(C4)CC3C5)c(OC)c2)ccc1OC(=O)C1C2CC3CC(C2)CC1C3 (stereo unspecified) | 94% |
| CCCCCCCC(=O)SCC/C=C/[C@@H]1CC(=O)NCc2cccc(n2)CN(Cc2ccc3ccccc3c2)CC(=O)N[C@@H](C(C)C)C(=O)O1 | 11% |
| COc1ccc(/C=C/C(=O)c2cc3c(N)c(C(=O)Nc4ccccc4C)sc3nc2C)cc1 | 10.7% |
| O=C(Nc1ncc([N+](=O)[O-])s1)c1cccc([N+](=O)[O-])c1 | 2.45% (active) |
| CCOC(=O)Nc1nn[nH]n1 | 47.7% |
| CC/C=C\C[C@H]1CC=C2C(=O)C=C[C@@H]2CC=CCCCC(=O)O[C@@H](CCCCC)CC=C2C(=O)C=C[C@@H]2CC=CCCCC(=O)O[C@@H](CCCCC)CC=C2C(=O)C=C[C@@H]2CC=CCCCC(=O)O[C@@H](CCCCC)CC=C2C(=O)C=C[C@@H]2CC=CCCCC(=O)O1 | -15.3% [7.9 µM] (active) |
| COc1ccc(/C=C(/C(=O)N2CCN(c3ccccc3)CC2)c2cc(OC)c(OC)c(OC)c2)cc1O | -34.5% (active) |
| CSc1ccc2c(c1)N(CCC1CCCCN1C)c1ccccc1S2 (stereo unspecified) | 86.1% |
| C/C(=N\OC(=O)Nc1ccccc1)c1ccccc1 | 119% |
| C[C@@H]1CC[C@@]2(OC1)O[C@H]1C[C@H]3[C@@H]4CC=C5C[C@@H](O[C@@H]6O[C@H](CO)[C@@H](O[C@@H]7O[C@@H](CO)[C@H](O)[C@H]7O)[C@H](O)[C@H]6O[C@@H]6O[C@@H](C)[C@H](O)[C@@H](O)[C@H]6O)CC[C@]5(C)[C@H]4CC[C@]3(C)[C@H]1[C@@H]2C | -84.1% (active) |
| CC1(C)NCCC[C@]2(C)[C@H]3CC(=O)[C@H]4[C@@H]5C[C@](C)(CO)CC[C@]5(C)CC[C@@]4(C)[C@]3(C)CC[C@@H]12 | 102% |
| O=C1CCCCN1CCCCC#Cc1ccccc1C#Cc1ccccn1 | 78.2% |
| Cc1[nH]n(-c2ccccc2)c2nc3nncc3c(-c3ccc(Cl)cc3)c12 | 110% |
| COc1cccc(/C=C/C(=O)c2cc3c(N)c(C(=O)Nc4ccccc4C)sc3nc2C)c1 | 26.3% |
| Cc1nc2sc(C(=O)Nc3cccc4ccccc34)c(N)c2cc1C(=O)c1ccccc1 | -50.6% (active) |

| SMILES | growth |
| --- | --- |
| O=c1c2ccccc2sc2c(NCCCNCCO)nc3ccccc3c12 | 7.81% (active) |
| C=C1CCC2C3(C)COC(C)(C)OC3CCC2(C)C1C/C=C1/C(=O)OCC1OC(C)=O (stereo unspecified) | -43.8% (active) |
| COc1ccc(/C=C2\Oc3cc(OCCCN4CCCC4)ccc3C2=O)c(OC)c1 | 96.2% |
| CC(=O)N(O)c1ccc(/C=C/c2ccccc2)cc1 | 23.4% |
| COc1ccc2nc(NC(=O)/C(=C/c3cc(OC)c(OC)c(OC)c3)c3ccc(OC)c(OC)c3)sc2c1 | 94.5% |
| CCc1ccc(NC(=O)N[C@@H](Cc2cc(F)cc(F)c2)C(=O)N[C@@H]2C(=O)N3C[C@H](O)C[C@H]3C(=O)N3CCOC[C@H]3C(=O)N[C@@H](C)C(=O)N3C[C@H](C)C[C@H]3C(=O)O[C@H]2C)cc1 | 23.8% |
| N#C/C(=C\NC(=S)N=Nc1c(O)[nH]c2ccccc12)c1nc2ccccc2s1 | 103% |
| c1csc(-c2nc(-c3cc4ccccc4c(N4CCOCC4)n3)cs2)c1 | 121% |
| CC(=O)O.CC(=O)O.O.[Fe] | 114% |
| CC(C)(C)OC(=O)CN1CCc2c(sc3ncnc(N/N=C/c4cccc5ccccc45)c23)C1 | -9.67% (active) |
| CCOC(=O)C1=C(C)N2C(=NC3=C(CCCC/C3=C\c3cc(OC)c(OC)c(OC)c3)C2c2cc(OC)c(OC)c(OC)c2)S1 (stereo unspecified) | 49.9% |
| O=c1nc(Nc2cccc(Cl)c2)oc2cc(Cl)oc(=O)c12 | 26.4% |
| CC(C)=CCc1ccc(O)c(=O)cc1C(C)C | -1.27% (active) |
| O=S(=O)(NCCCNc1nccc(-c2c(-c3ccc(F)c(O)c3)nc3sccn23)n1)c1ccc(F)cc1 | -54.8% (active) |
| O=C(O)CCCl | 107% |

— PubChem BioAssay (NCI)
